In the supplement of paper PMC6555819:

Key:
Assay in all cases: PBM binding z-score (relative to random genomic background probes); higher = stronger binding; sequences stand for … in GC…GCGATTGACAGCGTAGAATGAAGG
[1] = system: FXR:RXRa (NR concentration 270 nM, RXRa partner concentration 90 nM)
Summary of the method: (§1)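 Probes were double-stranded and carried 34-nt variable regions with direct-repeat seeds, single-nucleotide variants, half-site ablations and random human genomic background sequences, printed on custom Agilent 4×180K protein-binding microarrays. Arrays were incubated 1 h with ligand-free nuclear receptor dimers in PBS pH 7.4, 2% milk, 0.02% Triton X-100, 1 mM DTT, 0.2 mg/mL BSA and 0.4 mg/ml salmon testes DNA. Antibodies against each partner (one per run) detected binding, and scanned fluorescence was regression-normalized. Binding z-scores use the random background probes as reference.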

[2] = system: LXRa:RXRa (NR concentration 270 nM, RXRa partner concentration 90 nM)
Summary of the method: as §1

[3] = system: LXRa homodimer (NR concentration 270 nM)
Summary of the method: as §1

[4] = system: LXRb:RXRa (NR concentration 270 nM, RXRa partner concentration 90 nM)
Summary of the method: as §1

[5] = system: LXRb homodimer (NR concentration 270 nM)
Summary of the method: as §1

[6] = system: PPARa:RXRa (NR concentration 270 nM, RXRa partner concentration 90 nM)
Summary of the method: as §1

[7] = system: PPARg:RXRa (NR concentration 180 nM, RXRa partner concentration 90 nM)
Summary of the method: as §1

[8] = system: PPARg:RXRa 270nM:90nM, anti-RXR (NR concentration 270 nM, RXRa partner concentration 90 nM)
Summary of the method: as §1

[9] = system: PPARg:RXRa 30nM:10nM, anti-RXR (NR concentration 30 nM, RXRa partner concentration 10 nM)
Summary of the method: as §1

[10] = system: PPARg:RXRa 90nM:30nM, anti-RXR (NR concentration 90 nM, RXRa partner concentration 30 nM)
Summary of the method: as §1

[11] = system: PPARg:RXRa DBDmut IVT, anti-RXR (DBD mutation: RXRa K156A/R161A, NR concentration 270 nM, RXRa partner concentration 90 nM)
Summary of the method: as §1

[12] = system: PPARg:RXRa IVT, anti-PPARg (NR concentration 270 nM, RXRa partner concentration 90 nM)
Summary of the method: as §1

[13] = system: PPARg DBDmut:RXRa IVT, anti-PPARg (DBD mutation: PPARg1 K132A/R137A, NR concentration 270 nM, RXRa partner concentration 90 nM)
Summary of the method: as §1

[14] = system: PPARg DBDmut IVT, anti-PPARg (DBD mutation: PPARg1 K132A/R137A, NR concentration 270 nM)
Summary of the method: as §1

[15] = system: PPARg homodimer (NR concentration 180 nM)
Summary of the method: as §1

[16] = system: PXR:RXRa (NR concentration 270 nM, RXRa partner concentration 90 nM)
Summary of the method: as §1

[17] = system: PXR homodimer (NR concentration 270 nM)
Summary of the method: as §1

[18] = system: RARa:RXR (NR concentration 270 nM, RXRa partner concentration 90 nM)
Summary of the method: as §1

[19] = system: RARa homodimer (NR concentration 270 nM)
Summary of the method: as §1

[20] = system: RARb:RXRa (NR concentration 270 nM, RXRa partner concentration 90 nM)
Summary of the method: as §1

Sequence | PBM binding z-score [1] | PBM binding z-score [2] | PBM binding z-score [3] | PBM binding z-score [4] | PBM binding z-score [5] | PBM binding z-score [6] | PBM binding z-score [7] | PBM binding z-score [8] | PBM binding z-score [9] | PBM binding z-score [10] | PBM binding z-score [11] | PBM binding z-score [12] | PBM binding z-score [13] | PBM binding z-score [14] | PBM binding z-score [15] | PBM binding z-score [16] | PBM binding z-score [17] | PBM binding z-score [18] | PBM binding z-score [19] | PBM binding z-score [20]
TCATATAGGTAAAAGATGAAAGTCGGTGTGGTAA | 0.736 | 1.17 | -0.031 | 1.03 | 0.134 | 2.6 | 3.49 | 4.9 | 5.17 | 5.29 | 4 | 2.54 | 1.07 | 0.573 | 0.893 | 0.672 | 0.283 | 1.08 | 1.1 | 0.338
CGTCCAAGGTCAAGGTAAGTGAAAGAGACTCGAA | 7.13 | 5.23 | 0.112 | 3.72 | 0.343 | 5.58 | 5.26 | 5.51 | 1.81 | 4.01 | 3.13 | 3.85 | 0.749 | 0.108 | 3.18 | 3.52 | 0.541 | 4.27 | 1.1 | 5.3
GCTTACGGGTCAAAGGGTATAGCATGAATAGAAT | 6.94 | 4.45 | 0.132 | 4.28 | 0.557 | 6.21 | 9 | 7.96 | 7.14 | 8.29 | 4.35 | 5.08 | 1.19 | 2.3 | 2.55 | 4.16 | 0.626 | 5.66 | 0.592 | 4.09
GCAGACAGGTGAAACGCAGGAAACTCAGGGTGGC | -0.517 | -0.226 | -0.695 | -0.346 | -1.08 | 0.952 | 0.592 | -0.351 | -0.59 | -0.582 | 0.874 | 0.378 | -0.857 | -0.37 | -0.537 | -0.387 | -0.338 | -0.0101 | -0.25 | 0.527
CCGACTGGGGCTGAAAGGTTACCATACCATCCGG | 0.294 | 0.581 | -0.00145 | 0.846 | -1.11 | 1.76 | 0.998 | 1.93 | 0.223 | 1.31 | -0.623 | -0.162 | -1.05 | -1.01 | 0.352 | 1.1 | -0.23 | 1.85 | -0.057 | 1.46
GGAACGAGGGAAAAGTTGATAGCATCTGTCGACG | -0.286 | -0.349 | -0.321 | -0.59 | -0.568 | 1.15 | 2.04 | 3.68 | 1.71 | 3.49 | -0.174 | 0.0196 | -0.986 | -1.13 | -0.562 | -0.557 | -0.343 | -0.659 | -0.0387 | -0.212
TCTTGTAGATCAACTGGAGGTTAAGAAAGATCGA | 0.425 | 1.71 | 1.03 | 1.22 | -0.276 | 1.53 | -0.287 | 1.31 | 2.76 | 1.89 | 1.68 | 0.919 | 0.402 | 0.432 | -0.255 | 0.704 | -0.291 | 1.13 | -0.0829 | 0.631
ACTTACGGGTCAACGAGGTTATAGCGCGCGTATA | 6.93 | 5.04 | 0.711 | 4.5 | 0.647 | 5.73 | 5.68 | 5.59 | 2.17 | 4.49 | 3.58 | 4.21 | 0.78 | 1.28 | 2.15 | 5.22 | 3.53 | 5.29 | 0.581 | 4.29
TCTTATAGATCAACAGGAGGTTAAGAAAGATCGA | 0.826 | 1.6 | 0.457 | 1.36 | 0.165 | 1.6 | 0.533 | 2.08 | 3.48 | 2.93 | 2.24 | 0.332 | 0.51 | 0.867 | 0.452 | 0.958 | 0.0264 | 1.46 | 0.64 | 0.877
